Experimental findings from PubChem BioAssay are described below.

Assay [1] can be described thus: inhibitors of TNFa-induced NFkB p65 translocation, primary screen, imaging, HUVEC, MLSMR starter and 10KST1 sets (AID 438;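 active = inhibition above 20% together with a positive visual image hit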;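 note: compound added about 3h40 before a 20 min TNFalpha stimulation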;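 for inhibition: signal is the nuclear over cytoplasmic p65 intensity ratio per well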). Conditions: HUVEC TNFa-induced p65 nuclear translocation; cell count: measured here: nuclei count (cytotoxicity indicator), at 2.08 µM; inhibition: at 2 µM, stronger effect = higher value, 0% TNFa-plus-vehicle, 100% no-TNFa wells.
Assay [2] can be described thus: reduction of polyQ htt aggregates in cells – imaging, exon1htt(103Q)mCFP cells, high-content imaging, primary screen (AID 483;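 active = visual image review flags a hit and inhibition of aggregation exceeds 20%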;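 note: compound exposure lasted 3 days before fixation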;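 for nuclei count: percent of the per-plate median nuclei count of sample wells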). The settings on record: exon1htt(103Q)mCFP cell line, aggregate imaging, at 2 µM; inhibition of aggregation: stronger effect = higher value; nuclei count: measured here: cell count, toxicity.
A short description of assay [3]: endothelial E-selectin expression blockers – imaging, HUVEC, immunofluorescence, MLSMR starter and 10KST1 sets, primary screen (AID 487;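 active = visually confirmed hit in the image check and inhibition above 20%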;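 for inhibition: signal is fraction of cell area covered by stained E-selectin grains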;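 for nuclei count: 100% = median nuclei count of all wells on the same plate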). Conditions: HUVEC TNFalpha-induced E-selectin immunofluorescence imaging, at 2 µM; inhibition: stronger effect = higher value; nuclei count: measured here: cell number, toxicity.
A short description of assay [4]: Primary imaging screen for DUSP6 inhibitors that restore phospho-Erk in transfected HeLa cells, chemical complementation (AID 609;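 active = compounds giving at least 50% inhibition in the cell-based MKP-3 phosphatase rescue imaging test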;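 for inhibition: phospho-Erk level distribution per well compared with pooled transfected vehicle control wells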). Conditions: HeLa MKP-3 transfected, phospho-Erk imaging KS statistic, at 10 µM, cells stimulated with TPA for 15 min.
The target in assay [5] is Dual specificity protein phosphatase 6 (Homo sapiens) (UniProt Q16828). The assay is described as above. Conditions: HeLa MKP-3 transfected, phospho-Erk imaging KS statistic; at 10 µM; stronger effect = higher value; cells stimulated with TPA for 15 min.
Sequence of Dual specificity protein phosphatase 6 (Homo sapiens) (Q16828 whole entry, looked up): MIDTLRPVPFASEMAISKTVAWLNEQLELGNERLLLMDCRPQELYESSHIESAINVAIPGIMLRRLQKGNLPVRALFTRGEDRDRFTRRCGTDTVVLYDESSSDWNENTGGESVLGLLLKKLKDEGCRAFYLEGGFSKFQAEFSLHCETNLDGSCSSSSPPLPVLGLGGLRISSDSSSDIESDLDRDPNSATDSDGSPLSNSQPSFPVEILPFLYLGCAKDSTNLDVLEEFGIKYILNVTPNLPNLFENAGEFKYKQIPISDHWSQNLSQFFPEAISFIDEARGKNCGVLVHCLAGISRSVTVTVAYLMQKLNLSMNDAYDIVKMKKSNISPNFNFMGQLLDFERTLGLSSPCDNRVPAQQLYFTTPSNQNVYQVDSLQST
Assay [6] has as its target Voltage-gated potassium channel subunit beta-2 (Rattus norvegicus) (UniProt P62483). The experiment in a line: inhibitors of rat Kvbeta2 reductase activity – biochemical, NADPH fluorescence, primary screen (AID 622;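 active = fluorescence slope higher than the sample average by over 3 SD, cut at about -0.22 in these data, passing the limit was not always enough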;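 note: slope of raw intensity against log time taken from 70 to 1610 s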). The settings on record: recombinant KvBeta, 4-cyanobenzaldehyde reduction, at 10 µM, stronger effect = higher value.
Assay [7] shares this target. The experiment in a line: enhancers of rat Kvbeta2 NADPH turnover – biochemical, NADPH fluorescence, primary screen (AID 623;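 active = NADPH fluorescence slope more negative than the mean of all samples by about 3 SD, 99.7% confidence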;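 note: fluorescence intensity change per second fitted from 20 to 320 s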). The settings on record: Recombinant KvBeta, NADPH fluorescence decrease slope, 10 min; at 10 µM; stronger effect = lower value.
Assay [8] has as its target Alpha-2C adrenergic receptor (Homo sapiens) (UniProt P18825). The assay can be described thus: compounds altering alpha2C-coupled GIRK flux – cell-based, HEK293 alpha2C/GIRK1/2, thallium flux, primary screen (AID 624;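 active = fluorescence slope after compound addition differing from the mean of all screened samples at 99.7% confidence, in either direction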;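 note: slope of fluorescence ratio to pre-addition baseline per second over 15 to 24 s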). Conditions: thallium flux BTC fluorescence, at 10 µM, actives lie on both sides.
In assay [9] the target is Muscarinic acetylcholine receptor M4 (Homo sapiens) (UniProt P08173). The assay can be described thus: M4-linked GIRK flux change, two-sided – cell-based, HEK293 M4/GIRK, thallium flux, BTC-AM, M4 allosteric agonist project, primary screen (AID 625).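 Note: thallium influx through GIRK channels coupled to M4 in HEK293 cells with BTC-AM dye.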 The settings on record: at 10 µM, actives lie on both sides.
Sequence of Muscarinic acetylcholine receptor M4 (Homo sapiens) (P08173 whole entry, looked up): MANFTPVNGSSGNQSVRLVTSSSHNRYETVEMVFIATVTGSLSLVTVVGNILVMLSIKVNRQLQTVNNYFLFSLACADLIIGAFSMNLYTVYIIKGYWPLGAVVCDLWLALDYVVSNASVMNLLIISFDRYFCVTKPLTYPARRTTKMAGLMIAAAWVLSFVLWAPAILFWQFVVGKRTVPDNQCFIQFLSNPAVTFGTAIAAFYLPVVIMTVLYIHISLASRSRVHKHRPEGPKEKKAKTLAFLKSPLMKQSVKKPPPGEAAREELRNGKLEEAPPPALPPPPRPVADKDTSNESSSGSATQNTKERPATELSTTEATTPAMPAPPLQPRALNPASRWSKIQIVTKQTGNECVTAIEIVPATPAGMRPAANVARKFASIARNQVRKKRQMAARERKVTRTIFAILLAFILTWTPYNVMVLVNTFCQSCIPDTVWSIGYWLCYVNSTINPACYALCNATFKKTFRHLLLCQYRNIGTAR
Assay [10] in a line: inhibitors of larval lipid processing in zebrafish, primary screen, whole organism, PED6 fluorescence, gall bladder and intestine (AID 686;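 active = a full or partial loss of lipid-probe fluorescence in the fish gall bladder, intestine or both, judged by eye; inactive = no fluorescence loss, or compound toxic to the fish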;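 note: larvae 5 to 7 days old with five fish per well; signal comes from phospholipase A2 cleavage of quenched PED6 carried via bile; overnight exposure to compound and PED6 before scoring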). The settings on record: Zebrafish larvae PED6 lipid processing, fluorescence scoring; screened at 20 µM (by protocol).
Assay [11] in a line: loss of swimming-algae plug formation – whole organism, Chlamydomonas reinhardtii, WT vs cilia-less mutant, absorbance, 96-well, primary screen (AID 463189;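 active = inhibition at or above 50% relative to wild type and mutant plate controls; inactive = inhibition below 50%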;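 note: 0% = wild type cc124 cells in DMSO and 100% = ciliumless bld1 mutant cells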). The settings on record: Chlamydomonas reinhardtii gravitaxis, OD600 absorbance, 2 days; at 10 µM; stronger effect = higher value.
The nature of assay [12]: blockers of RIG-like receptor reporter activation – cell-based, Sendai virus stimulus, luciferase, 10K MLSCN set, TLR/RLR signaling modifier project, primary screen (AID 602276;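 active = inhibition at or above 50% at 10 µM; inactive = inhibition below 50%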;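 note: firefly luciferase from ISG56 promoter only with Renilla not read in this screen; 0% = Sendai virus plus DMSO and 100% = medium plus DMSO without virus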). The settings on record: HEK293 RL24 IRF3 luciferase reporter, at 10 µM, stronger effect = higher value.
A short description of assay [13]: TLR3 IRF3 reporter activation blockers – cell-based, poly I:C stimulus, luciferase, 10K MLSCN set, primary screen (AID 602277;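 active = inhibition of the reporter signal at or above 50%; inactive = inhibition below 50%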). The settings on record: HEK293-TLR3 RL24 IRF3 luciferase reporter, at 10 µM, stronger effect = higher value.
The mark [14] stands for this setting: measured here: cell density z-score.
Setting [15] is: measured here: nuclear c-Myc green intensity z-score.
Where [16] appears, read: measured here: nuclear pErk red intensity z-score, stronger effect = higher value.

Activity calls are given as the source filed them.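 Rule for the calls, unless noted: active = fluorescence slope after compound addition differing from the mean of all tested samples at 99.7% confidence, mostly higher but some lower; inactive = the rest.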

Sequence of Alpha-2C adrenergic receptor (Homo sapiens) (P18825 whole entry, looked up): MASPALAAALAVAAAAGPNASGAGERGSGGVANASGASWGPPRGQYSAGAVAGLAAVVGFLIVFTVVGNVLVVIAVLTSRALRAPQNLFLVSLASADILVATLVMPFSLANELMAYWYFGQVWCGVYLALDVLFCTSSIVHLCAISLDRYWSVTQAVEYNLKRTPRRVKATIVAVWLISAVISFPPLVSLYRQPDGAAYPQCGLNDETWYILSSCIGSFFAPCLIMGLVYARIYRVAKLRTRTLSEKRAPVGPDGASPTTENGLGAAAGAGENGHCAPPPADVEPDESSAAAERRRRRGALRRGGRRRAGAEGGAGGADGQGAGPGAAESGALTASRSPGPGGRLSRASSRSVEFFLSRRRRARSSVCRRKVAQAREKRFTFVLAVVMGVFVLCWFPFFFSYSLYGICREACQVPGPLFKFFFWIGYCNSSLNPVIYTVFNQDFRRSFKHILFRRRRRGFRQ
Sequence of Voltage-gated potassium channel subunit beta-2 (Rattus norvegicus) (P62483 whole entry, looked up): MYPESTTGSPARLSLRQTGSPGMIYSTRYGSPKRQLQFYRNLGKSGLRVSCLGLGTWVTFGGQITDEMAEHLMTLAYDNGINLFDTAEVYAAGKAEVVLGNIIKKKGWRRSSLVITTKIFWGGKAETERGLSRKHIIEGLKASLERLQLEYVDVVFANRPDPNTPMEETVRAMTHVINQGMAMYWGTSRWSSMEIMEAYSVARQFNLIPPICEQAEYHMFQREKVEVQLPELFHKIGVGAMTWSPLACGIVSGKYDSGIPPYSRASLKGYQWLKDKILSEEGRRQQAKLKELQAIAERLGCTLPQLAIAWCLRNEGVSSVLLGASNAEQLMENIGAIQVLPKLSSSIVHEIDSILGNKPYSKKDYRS

Turning to `COc1cccc(C2C(C(=O)c3cc4ccccc4o3)=C(O)C(=O)N2CCN(C)C)c1OC` (stereo not given), the cell count in assay [1] is 516. Besides, the inhibition (in general, the change of the read-out against control, counted positive when it falls) in [1] was -3.4% (inactive); in assay [3], -49.8% (inactive); in [5], 22.7% (inactive); in [11], 20.6% (inactive); in [12], 9.6% (inactive); in [13] it was 6.82% (inactive). The inhibition of aggregation in assay [2] was 31% (inactive). For the same molecule, the nuclei count in assay [2] is 87.3%; in [3] it was 124%. Moreover, the z-score in assay [4] (setting [14]) is 0.445; in assay [4] (setting [15]), -1.47; in [4] (setting [16]) it was -1.27. The fluorescence slope in assay [6] is -0.492 (inactive); in assay [9] it was 0.00523 (inactive). The NADPH fluorescence slope in assay [7] is -4.6e-05 (inactive). Further, the slope in assay [8] was 0.0034 (inactive). The outcome in assay [10] was inactive.

With `Cc1c(C=NCCOCc2ccccc2)cnn1C`, in assay [1], the cell count came out at 579. The inhibition was 0.8% (inactive) in assay [1]; -159% (inactive) in [3]; -1.98% (inactive) in [5]; -6.27% (inactive) in [11]; 11.7% (inactive) in assay [12]; 12.3% (inactive) in [13]. Also, the inhibition of aggregation in [2] is -5.6% (inactive). The nuclei count amounted to 102% in [2] and 116% in assay [3]. For the same molecule, the results for the z-score in assay [4] (setting [14]), in assay [4] (setting [15]) and in assay [4] (setting [16]) were 0.444, 0.191 and 0.325, respectively. In addition, the fluorescence slope was -0.369 (inactive) in assay [6] and 0.00645 (inactive) in assay [9]. For the same molecule, the NADPH fluorescence slope in assay [7] was -3e-05 (inactive). Besides, in assay [8], the slope was 0.00503 (inactive). Also, the result in assay [10] was inactive.

Regarding `CCCc1nc(N2CCOCC2)c(C#N)c2c1CCCC2`, in [1], the cell count stood at 496. The inhibition in assay [1] is -5.5% (inactive); in [3] it was -58.9% (inactive); in assay [5], 5.35% (inactive); in assay [11] it was -4.21% (inactive); in assay [12] it was 19.9% (inactive); in [13], 22.6% (inactive). The inhibition of aggregation in [2] was -8.4% (inactive). In addition, the nuclei count in [2] was 89.6%; in assay [3], 128%. Further, the z-score in [4] (setting [14]) is -0.193; in assay [4] (setting [15]) it was 0.212; in [4] (setting [16]) it was -0.0343. The fluorescence slope in assay [6] was -0.436 (inactive); in assay [9], 0.00443 (inactive). Moreover, in assay [7], the NADPH fluorescence slope was -0.000102 (inactive). For the same molecule, the slope in [8] was 0.00439 (inactive). Besides, the outcome in assay [10] was inactive.

In the case of `CC(NC(=O)NCCCC(=O)O)(C(F)(F)F)C(F)(F)F`, the cell count in [1] turned out to be 582. Also, the inhibition in assay [1] is -3.7% (inactive); in assay [3] it was -76% (inactive); in assay [5] it was -2.09% (inactive); in assay [11] it was 11.9% (inactive); in assay [12] it was 18.9% (inactive); in assay [13], 21.7% (inactive). Besides, the inhibition of aggregation in assay [2] is 8.7% (inactive). Besides, the nuclei count in [2] was 98.1%; in assay [3], 122%. Also, the z-score in assay [4] (setting [14]) was -0.792; in [4] (setting [15]), -0.179; in assay [4] (setting [16]) it was 1.85. Moreover, the fluorescence slope was -0.428 (inactive) in assay [6] and 0.00478 (inactive) in assay [9]. Further, the NADPH fluorescence slope in [7] is -1.9e-05 (inactive). Moreover, the slope in assay [8] is 0.00567 (inactive). In [10], the molecule was called inactive.

With `COc1cc2[nH]c3c(=O)n(CCN(C(C)C)C(C)C)cnc3c2cc1OC`, the cell count in assay [1] was 531. The inhibition was -5.6% (inactive) in assay [1]; -26.1% (inactive) in [3]; 3.97% (inactive) in [5]; 5.81% (inactive) in assay [11]; 10.1% (inactive) in [12]; 33.2% (inactive) in [13]. For the same molecule, in assay [2], the inhibition of aggregation is -4% (inactive). In addition, the nuclei count in [2] amounted to 102%; in assay [3] it was 150%. Moreover, the z-score in assay [4] (setting [14]) was 0.411; in [4] (setting [15]), -1.49; in assay [4] (setting [16]), 0.261. Moreover, the fluorescence slope was -0.317 (inactive) in assay [6] and 0.00609 (inactive) in [9]. Also, in assay [7], the NADPH fluorescence slope is -1.9e-05 (inactive). The slope in assay [8] is 0.00406 (inactive). Besides, the call in [10] was inactive.
